In the library only some 3.2% were active in any assay of this set; here they are far more common.
S16 F2sN tox = Cell viability qHTS assay in S16 Pmp22-F2sN cells; S16 Pmp22-F2sN Schwann cells viability, CellTiter-Glo, 24 h; Potency, µM (series often up to 57.5 µM), actives largely listed as cytotoxic; actives 0.48% (n = 43,000); note: nearly all actives have a fitted effect of over 65% in size
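Luminescence from CellTiter-Glo, read by CCD camera after a 15 min room-temperature incubation, served as the viability signal. Reporter Schwann cells (S16 Pmp22-F2sN) had been treated with pin-transferred compounds for 24 h at 37C.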
pS6 MEF inh = Acumen qHTS Assay for Inhibitors of the mTORC1 Signaling Pathway in MEF (Tsc2-/-, p53-/-) Cells: Sytravon; AID 493208, 2011; actives 0.78% (n = 44,000); Tsc2-/- p53-/- MEF, phospho-rpS6 immunofluorescence/PI, 24 h; Potency, µM (top dose mostly 38.3 µM), hits mostly inhibitors; note: nearly all actives have a fitted effect of over 50% in size
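Immunofluorescence of rpS6 phosphorylation in Tsc2-/-, p53-/- MEFs after 24 h compound exposure, normalized to propidium iodide signal. Activity is expressed as % positive cells, thresholded with 7.5 nM rapamycin.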
p53null 32C tox = qHTS Screen for Compounds that Selectively Target Cancer Cells with p53 Mutations: Cytotoxicity of p53 Null Cells at the Permissive Temperature; H1299-neo p53 null cells, ATP luminescence, 24 h, 32C; Potency, µM (top dose mostly 46.1 µM), usual class: cytotoxic; AID 903, 2007; actives 0.62% (n = 55,000); note: nearly all actives have a fitted effect of over 55% in size
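H1299-neo, 600 cells/well; overnight 37C; cpd up to 46 uM, 24 h at 32C; ATPlite luminescence after 20 min RT; normalized to DMSO (0%) and tamoxifen 100 uM (100% kill); Hill-fit AC50.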
PMP22 txn prim = Cell-based coincidence reporter assay to measure PMP22 gene transcription in S16 Pmp22-F2sN cells - Primary screen. S16 Pmp22-F2sN Schwann cells (luciferase reporters placed in the Pmp22 gene), FLuc/NLuc coincidence luminescence, 24 h. Potency, µM (series often up to 57.5 µM), actives largely listed as inhibitors. actives 2% (n = 43,000); active = clear falling dose curves in both reporters; inconclusive = both reporters move, but less clearly or upward; inactive = either reporter flat; the % is the NLuc reporter signal
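S16 Schwann cells carrying FLuc/NLuc coincidence reporter in the Pmp22 3' UTR treated with compound 24 h at 37C; FLuc then NLuc luminescence read sequentially by dual-luciferase reagents.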
p53null 39C tox = qHTS Screen for Compounds that Selectively Target Cancer Cells with p53 Mutations: Cytotoxicity of p53 Null Cells at the Nonpermissive Temperature. H1299 p53-null (neo) cells, 39C, ATPlite viability, 24 h. Potency, µM (highest dose often 46.1 µM), hits mostly cytotoxic. actives 0.97% (n = 55,000). AID 904, 2007; note: nearly all actives have a fitted effect of over 50% in size
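ATP-luminescence viability readout (ATPlite, 20 min RT) after 24 hr compound treatment at 39C of H1299-neo or H1299-p53A138V cells; titration up to 46 uM; normalized to DMSO and 100 uM tamoxifen; Hill-fit AC50.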
Of the large screens only hits and unclear results are named; the others gave an inactive call. Unless noted, calls come from the whole dose curve; as a rule, active = well fitted curve in the direction sought with a large enough effect; inconclusive = small, poorly fitted or top-dose-only effect, or another doubt; inactive = no such curve, though single readings can be large; an effect the other way counts as inactive or inconclusive.

O=C(Nc1nc2c(F)cccc2s1)c1ccc2c(c1)OCCO2	p53null 32C tox 4µM, PMP22 txn prim inconclusive, p53null 39C tox inconclusive
CCN(c1ccccc1)S(=O)(=O)c1cc(C(=O)Nc2ccc(Br)cc2)ccc1F	pS6 MEF inh 14.7µM, PMP22 txn prim inconclusive
COc1ccc(NC(=O)/C=C/c2ccccc2[N+](=O)[O-])c(OC)c1	none (no result: S16 F2sN tox, pS6 MEF inh, PMP22 txn prim, p53null 39C tox)
CCN1CCN(CCCNC(=O)c2cc3c(s2)-c2ccccc2OC3)CC1	S16 F2sN tox inconclusive, PMP22 txn prim inconclusive, p53null 39C tox inconclusive
Cc1cc(Nc2cccc(Cl)c2)nc2ccc(NC(=O)c3cccnc3)cc12	S16 F2sN tox inconclusive, p53null 32C tox inconclusive, PMP22 txn prim inconclusive, p53null 39C tox 25µM
Cc1ccc(S(=O)(=O)N2CCN(Cc3nc4ccc(C)cc4o3)CC2)c(C)c1	PMP22 txn prim inconclusive
CC1CCN(c2nc(-c3ccc(Br)cc3)nc3ccccc23)CC1	none
O=C(Nc1cccc(Cl)c1)c1c(NC(=O)C(F)(F)F)sc2c1CCCC2	S16 F2sN tox inconclusive, p53null 32C tox inconclusive, PMP22 txn prim 13µM, p53null 39C tox inconclusive
c1ccc(-c2nc(-c3ccccn3)no2)cc1	p53null 32C tox 5.6µM, p53null 39C tox 7.9µM (no result: S16 F2sN tox, pS6 MEF inh, PMP22 txn prim)
COc1cc(Cl)c(NS(=O)(=O)c2cc(-c3cc(C)no3)ccc2OC)c(OC)c1	pS6 MEF inh inconclusive
Cc1ccc(-c2cn3c(n2)sc2cc(C(=O)NCCCN4CCCCC4)ccc23)cc1	S16 F2sN tox 3.98µM, PMP22 txn prim 8.91µM
CCOC(=O)CSc1nc2ccc(Nc3nc(N4CCOCC4)nc(N4CCOCC4)n3)cc2s1	none (no result: S16 F2sN tox, pS6 MEF inh, PMP22 txn prim)
CCc1c(C)sc2c1CCN(Cc1ccccc1C#N)C2c1ccccc1 (stereo not given)	PMP22 txn prim inconclusive
COc1ccc(CNS(=O)(=O)c2ccc(-c3cc(C(F)(F)F)on3)s2)cc1OC	S16 F2sN tox inconclusive, PMP22 txn prim 20µM
COc1ccc(C(=O)Nc2nnc(C)s2)cc1	p53null 32C tox 10µM, p53null 39C tox inconclusive
COCn1c(-c2ccc(OC)cc2)nc2ccccc21	p53null 32C tox 14µM, p53null 39C tox 11µM (no result: S16 F2sN tox, pS6 MEF inh, PMP22 txn prim)
Nc1ccc2oc(-c3ccc4nc[nH]c4c3)nc2c1	p53null 32C tox 7.9µM, p53null 39C tox 13µM (no result: S16 F2sN tox, pS6 MEF inh, PMP22 txn prim)
CCOC(=O)c1ccc(NC(=O)c2nsc3ccccc23)cc1	S16 F2sN tox inconclusive, p53null 32C tox 7.9µM, p53null 39C tox 10µM
Cc1ccc(C(=O)Nc2nnc(S(=O)(=O)N(C)Cc3ccco3)s2)cc1	p53null 39C tox inconclusive
Cc1cccc(-n2ccnc2SCC(=O)Nc2nc3ccccc3s2)c1	none
Cc1ccccc1CNC(=O)CN(c1cccc(C)c1C)S(C)(=O)=O	none
Cc1ccc(S(=O)(=O)Cc2nc(-c3ccc(C(=O)NCc4ccccc4)cc3)oc2C)cc1	PMP22 txn prim inconclusive
CCOC(=O)c1ccc(N2C(=O)c3n[nH]c(-c4cccs4)c3C2c2cccc(F)c2)cc1 (stereo not given)	pS6 MEF inh 18µM, PMP22 txn prim inconclusive, p53null 39C tox inconclusive
Cc1ccccc1OCCn1c(CCNC(=O)C(C)C)nc2ccccc21	none (no result: S16 F2sN tox, pS6 MEF inh, p53null 32C tox, PMP22 txn prim)
COc1cccc(-c2nnc(-c3ccc(C)o3)o2)c1	p53null 32C tox 13µM, p53null 39C tox 13µM (no result: S16 F2sN tox, pS6 MEF inh, PMP22 txn prim)
Cc1ccc(C)c(CN2CCC(CNC(=O)Nc3ccc(Br)cc3F)CC2)c1	S16 F2sN tox 28.2µM, pS6 MEF inh inconclusive, PMP22 txn prim inconclusive, p53null 39C tox inconclusive
CCN(CC)CCCNC(=O)c1ccc(Cn2c(SCc3ccccc3)nc3cccnc32)cc1	S16 F2sN tox inconclusive, p53null 32C tox inconclusive, p53null 39C tox inconclusive
O=C(CCCN1C(=O)C(c2ccccc2)Oc2cccnc21)Nc1ccccc1C(F)(F)F (stereo not given)	PMP22 txn prim inconclusive
CCCCOCc1cc(CN2CCN(c3cccc(Cl)c3)CC2)c(O)c2ncccc12	S16 F2sN tox inconclusive, pS6 MEF inh inconclusive, PMP22 txn prim 2.7µM
O=C(CSc1nccn1Cc1ccc(Cl)cc1)Nc1nc2ccccc2s1	p53null 39C tox 14.1µM
CN(Cc1ccccc1)C(=O)c1cc2c(s1)-c1ccc(Cl)cc1SC2	S16 F2sN tox inconclusive, p53null 39C tox 2µM
O=C(CC1C(=O)N(c2ccccc2)C(=O)N1CCc1cccs1)Nc1ccc(Cl)cc1 (stereo not given)	S16 F2sN tox inconclusive
Cc1cccc(NC(=O)CCn2nc(-c3ccccc3)c3ccccc3c2=O)c1	none
O=C(Nc1cccc(Cl)c1)c1cc(-c2ccc3c(c2)OCCO3)on1	p53null 32C tox inconclusive, p53null 39C tox inconclusive
O=C(CSc1nccn1-c1ccc(Cl)cc1)Nc1nc2ccccc2s1	PMP22 txn prim inconclusive
Cc1ccccc1NC(=O)Cn1c(=O)n(Cc2ccc3c(c2)OCO3)c(=O)c2ccccc21	PMP22 txn prim inconclusive
N=c1n(CCN2CCCCC2)c2ccccc2n1CC(O)COc1ccccc1 (stereo not given)	PMP22 txn prim inconclusive (no result: pS6 MEF inh)
O=C(NC1CCN(Cc2ccccc2)CC1)c1ccc(Cn2c(=O)c3ccccc3n(Cc3ccc(F)cc3)c2=O)cc1	S16 F2sN tox inconclusive, pS6 MEF inh 3.3µM, PMP22 txn prim inconclusive
CCc1ccc(NC(=O)c2cc(=O)c3ccc(C)c(C)c3o2)cc1	S16 F2sN tox inconclusive, pS6 MEF inh inconclusive, PMP22 txn prim 16.3µM
CCCCN(C)CCCNC(=O)C1CCN(S(=O)(=O)CC)CC1	none
CC(C)COc1ccc(C(=O)Nc2nnc(S(=O)(=O)N(C)Cc3ccco3)s2)cc1	p53null 32C tox inconclusive, p53null 39C tox 10µM
Cc1ccccc1CN1C(=O)C(O)(CC(=O)c2cccc(Br)c2)c2ccccc21 (stereo not given)	p53null 32C tox inconclusive, PMP22 txn prim inconclusive, p53null 39C tox 32µM
COCCNC(=O)c1nn(-c2ccc(C)cc2)c(=O)c2c1c1ccccc1n2C	S16 F2sN tox inconclusive, PMP22 txn prim inconclusive
Cc1ccc(SCC(=O)Nc2ccc3oc(-c4cccc(C)c4)nc3c2)cc1	none
Cc1cc(N2CCN(C)CC2)nc2ccc(NC(=O)Nc3cccc(Cl)c3)cc12	S16 F2sN tox 25µM, pS6 MEF inh inconclusive, PMP22 txn prim inconclusive, p53null 39C tox inconclusive

High-throughput results as filed in PubChem.
